Assay outcomes: PubChem BioAssay, National Center for Advancing Translational Sciences (NCATS)
PNC inhibitor – perinucleolar compartment assembly inhibition | PC3M PTB-GFP, PNC prevalence imaging, 16 h; active compounds read low | activity change (PNC), negative = inhibition, % at 10 µM | hit rate 3.1% among 140,000;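 active = readout at or below -70, meaning at least 70% loss of cells showing the perinucleolar compartment, a nuclear body marking cancer cells; inconclusive = readout between -30 and a set limit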;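 also: plate controls were DMSO wells for no effect and camptothecin positive control wells for full effect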
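Compounds are pinned in duplicate onto adhered PC3M cells stably expressing GFP-tagged PTB and incubated 16 h at 37 C. Cells are then fixed, nuclei stained with Hoechst, and PNC-positive cells counted.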
IMPase inh – cell-permeable inhibitors of inositol monophosphatase (IMPase); P97697; CHO-M1 cells, IP1 accumulation, HTRF TR-FRET ratio; inhibition (IP1 accumulation), % at 46.1 µM; 120,000 tested, under 10 active; AID 901; active = well fitted curve in the direction sought with a large enough effect in the signal ratio, not every such curve was filed as active; inconclusive = small, poorly fitted or top-dose-only effect, or a change in a side signal; inactive = no such curve, though single readings can be large or run the other way; the % refers to the signal ratio;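 also: cells stimulated with carbachol in lithium chloride buffer; plate controls were DMSO basal wells for no effect and reference inhibitor wells for full effect; higher means more IMPase inhibition seen as more IP1 and lower FRET ratio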
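Carbachol-driven Gq signalling in CHO-M1 cells (2000/well) generates IP1. Compounds that block IMPase raise IP1 and so reduce the FRET signal from Eu-anti-IP1 and d2-IP1 after a 10 min room-temperature lysis.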
ALOX15B inhib – blocks human 15-lipoxygenase 2 activity. O15296. purified 15hLO-2, xylenol orange hydroperoxide absorbance. Potency, µM (top dose mostly 57.1 µM), inactives show at the highest dose activity change, negative = inhibition, most hits filed as inhibitors. hit rate 0.56% among 110,000; also: potency is read from the fitted curve at half-maximal effect; nearly all actives have a fitted effect of over 60% in size
Target sequence (O15296 whole entry, looked up): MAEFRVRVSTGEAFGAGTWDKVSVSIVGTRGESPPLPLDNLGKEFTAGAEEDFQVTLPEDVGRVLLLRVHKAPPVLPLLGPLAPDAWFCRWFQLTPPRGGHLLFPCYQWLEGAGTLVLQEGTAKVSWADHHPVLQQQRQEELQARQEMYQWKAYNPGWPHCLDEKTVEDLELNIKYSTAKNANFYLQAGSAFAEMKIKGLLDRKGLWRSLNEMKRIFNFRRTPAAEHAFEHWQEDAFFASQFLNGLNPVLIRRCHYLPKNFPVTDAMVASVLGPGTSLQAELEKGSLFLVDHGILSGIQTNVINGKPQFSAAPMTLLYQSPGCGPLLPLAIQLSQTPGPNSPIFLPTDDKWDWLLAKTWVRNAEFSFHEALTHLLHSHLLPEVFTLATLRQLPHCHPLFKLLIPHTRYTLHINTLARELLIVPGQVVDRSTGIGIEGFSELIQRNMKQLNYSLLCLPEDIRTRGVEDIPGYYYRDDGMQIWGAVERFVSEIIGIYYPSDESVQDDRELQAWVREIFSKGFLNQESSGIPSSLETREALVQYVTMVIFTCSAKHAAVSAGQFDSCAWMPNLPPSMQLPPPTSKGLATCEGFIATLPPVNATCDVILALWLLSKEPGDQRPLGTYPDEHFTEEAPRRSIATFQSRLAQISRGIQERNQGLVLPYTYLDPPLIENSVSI
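Purified human 15hLO-2 (50 nM) preincubated 15 min with compound, then 45 uM arachidonic acid for 90 min at RT in 25 mM Hepes pH 7.5, 0.01% Triton X-100. Hydroperoxide detected by Fe-xylenol orange; 573/405 nm absorbance ratio.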
ALOX12 inhib – blocks human 12-lipoxygenase activity; P18054; purified 12-hLO, xylenol orange hydroperoxide absorbance; Potency, µM (doses to about 57.1 µM), inactives show at the top dose activity change, negative = inhibition, actives largely listed as inhibitors; hit rate 0.12% among 150,000; also: potency is read from the fitted curve at half-maximal effect; nearly all actives have a fitted effect of over 55% in size
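150 nM 12hLO, 25 mM Hepes pH 7.0 + 0.01% Triton X-100; cpd preinc 15 min RT; 40 uM arachidonic acid, 30 min RT; Fe-XO 30 min; A573/A405 ratio as read-out.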
* hit, by the source's call; u = inconclusive; x = not tested or not shown; [ ] = remark or other dose. Hits are enriched below; roughly 3% of the tested compounds scored in any of these assays. Unless noted, calls follow the shape of the dose curve; as a rule, active = well fitted curve in the direction sought with a large enough effect; inconclusive = small, poorly fitted or top-dose-only effect, or another doubt; inactive = no such curve, though single readings can be large; an effect the other way counts as inactive or inconclusive. Unless noted, % is scaled to controls: 0 for no effect and ±100 for the full control effect.

SMILES	PNC inhibitor	IMPase inh	ALOX15B inhib	ALOX12 inhib
COc1cc2c(cc1OC)CN(C(C)C(=O)Nc1ccc(NC(C)=O)cc1)CC2 (configuration not stated)	5	-2	-1%	-4%
COC(=O)CC1=C(C(=O)OC)C(c2cccs2)C(C#N)=C(N)O1 (configuration not stated)	-119*	-5	-14%	-12%
CCOc1ccccc1NC(=O)COC(=O)CNS(=O)(=O)c1ccc(C)cc1	-116*	x	x	0%
COc1ccc(C(=O)NCCn2ccc3ccccc32)cc1	u	2	-3%	-4%
Cc1ccc(C(=O)N2CCN(c3ccc(NC(=O)CSc4ccc(Cl)cc4)cc3)CC2)cc1	-113*	x	x	2%
O=C1Nc2ccc(Br)cc2C1(O)Cc1ccccn1 (configuration not stated)	-114*	0	x	2%
CN(c1ccccc1C(=O)Nc1ccc2c(c1)OCO2)S(C)(=O)=O	-100*	4	x	-1%
Cc1cccc(C)c1OCc1nnc(SCC(=O)Nc2ccccc2F)o1	-26	7	x	4%
CCOc1ccc(-c2cc(C(=O)N3CCN(C)CC3)c3ccccc3n2)cc1	23	-14	-11%	-12%
COCCCNC(=O)C1CCCN(S(=O)(=O)c2ccc(C)cc2)C1 (configuration not stated)	-100*	9	x	-1%
Cc1ccc(NCCC(=O)c2cccc([N+](=O)[O-])c2)c(C)c1	-84*	u	-28%	0%
O=C(/C=C\c1ccc(O)cc1)c1ccc(O)cc1O	x	-5	-19%	-10%
COc1ccc(N2CCN(Cc3nc4c(c(=O)n(C)c(=O)n4C)n3CC(C)=O)CC2)cc1	-9	2	x	-1%
CCn1nc(C)c(NS(=O)(=O)c2ccc(C)cc2)c1C	-100*	5	x	-1%
COc1ccc(S(=O)(=O)Nc2ccccc2C)cc1	u	-5	-2%	1%
O=S(=O)(Nc1ccccc1)c1ccc(Oc2ncc(C(F)(F)F)cc2Cl)cc1	34	2[1.84 µM]	12%[11.4 µM]	-4%
CCN1CCc2c(sc(NC(=O)Nc3ccc(Cl)c(Cl)c3)c2C(N)=O)C1	-118*	x	x	-7%
O=C(Nc1ccccc1)N(CCCN1CCOCC1)Cc1ccccc1F	-109*	-8	1%	1%
Cc1ccc(C(=O)Nc2ccc(N3CCOCC3)cc2)cc1	u	1	3%	-5%
COc1ccc(S(=O)(=O)N2CCN(c3ccc(C)cc3C)CC2)cc1OC	-83*	4	-3%	-3%
C=C(C)CN1C(=O)c2ccccc2C1=O	u	6	-5%	-2%
CCOC(=O)Cn1nnc(-c2ccccc2)n1	-100*	-8	x	3%
CC(=O)Nc1ccn(-c2ccccc2)n1	-119*	5	x	5%
COc1ccc2[nH]c(=O)c(CN(CCO)C(=O)c3ccccc3F)cc2c1	-28	-5	0%	4%
COc1ccccc1CNC(=S)NC1CCCC1	2	9	x	-11%
SMILES	PNC inhibitor	IMPase inh	ALOX15B inhib	ALOX12 inhib
CN(Cc1ccccc1)c1nc(-c2ccc([N+](=O)[O-])cc2)nc2ccccc12	-98*	-1	8%	2%
Cc1cnc(C(=O)Nc2ccc(N3CCOCC3)cc2)cn1	-100*	-2	x	0%
O=C(NCc1ccc(C(F)(F)F)cc1)C12CN(Cc3ccccc3)CC1C(c1cccc([N+](=O)[O-])c1)=NO2 (configuration not stated)	19	0	8%	2%
CC(C)CN1CCCC2(CCN(C(=O)c3cc(C(F)(F)F)cc(C(F)(F)F)c3)CC2)C1	x	x	14%	-3%
Cc1cccc(NS(=O)(=O)c2ccc(C)c(C(=O)OCC(=O)Nc3cc(C)on3)c2)c1	-100*	5	-10%	-5%
Nc1ccccc1C(=O)N(Cc1ccccc1)Cc1ccccc1	-100*	6	x	-1%
CC(C)C(NC(=O)CSc1ccc(Cl)cc1)C(C)C	-83*	2	-3%	4%
COc1cc(OC)cc(-c2nc3cc(C)ccc3o2)c1	-117*	14	21%	-12%
C=CCNC(=S)N1CCN(c2cccc(C(F)(F)F)c2)CC1	-113*	x	x	-1%
CCCCN(CCCNC(=O)C1CCN(S(=O)(=O)N2CCOCC2)CC1)Cc1ccccc1	-2	-2	2%	-8%
CCOC(=O)C1CCN(C(=O)c2cc3cc4cc(OC)ccc4nc3o2)CC1	4	6	1%	3%
COCCN(C(=O)CNC(=O)c1ccco1)C(C(=O)NC1CCCC1)c1cccs1 (configuration not stated)	-100*	6	x	1%
O=C(CSc1oc(-c2ccco2)nc1S(=O)(=O)c1ccccc1)NCC1CCCO1 (configuration not stated)	-15	9	x	-2%
Cc1cccc(C)c1NC(=O)COC(=O)c1cc(-c2cccnc2)nc2ccccc12	-3	4	x	-2%
COc1ccc(S(=O)(=O)N(C)CC(=O)Nc2c(F)cccc2F)cc1	-103*	7[1.84 µM]	2%[11.4 µM]	-3%
Clc1ccc(Cn2c(/C=C/c3ccco3)nc3ccccc32)cc1	-84*	x	x	-7%
CN(c1ccccc1C(=O)Nc1ccc2c(c1)OCCO2)S(C)(=O)=O	289	-14	x	1%
COC(=O)c1ccc(CNC(=O)/C=C/c2cc([N+](=O)[O-])ccc2OC(F)F)cc1	u	6	0%	-6%
O=C(Cn1ncc2c(=O)oc3ccccc3c21)NCC1CCCO1 (configuration not stated)	-119*	-1	x	5%
COc1ccc(NC(=O)C(NC(=O)c2ccc(=O)[nH]c2)c2ccc(OC)cc2)cc1 (configuration not stated)	-109*	-1	x	-3%
O=C(Cn1ncc2c1-c1ccccc1OC2)Nc1ccc(S(=O)(=O)N2CCCCC2)cc1	3	-4	4%	0%
CCOc1cc2c(cc1OCC)C(c1ccccc1)N(c1ccccc1)C(=O)C2 (configuration not stated)	-93*	x	x	0%
Clc1ccc(NNc2ccnc3cc(Cl)ccc23)cc1	-14	-1	16µM*	-6%
CCC1CCCCN1C(=O)CSc1nnc(-c2c[nH]c3ccccc23)o1 (configuration not stated)	-19	8	-14%	-1%
COc1ccc2c(c1)CCC1C2CC[C@]2(C)[C@H](NCCCCCCN3C(=O)C=CC3=O)CC[C@@H]12 (some centres not stated)	x	7	-18%	-2%
Cc1cc(NC(=O)C(=O)NCCN2CCN(C(=O)c3cccs3)CC2)ccc1Br	-100*	-14	x	4%
Cc1nn(Cc2ccc(Cl)cc2)c(C)c1NC(=O)Cn1nc([N+](=O)[O-])c(Cl)c1C	1	-2	-17%	-9%
